# Source: PubChem (University of Pittsburgh Molecular Library Screening Center)
# The entries come from a sample that favours hits as a whole.
# HIV RNase H inh-1: blocks HIV-1 RNase H cleavage of RNA/DNA duplex. P04585. inhibition, % at 10 µM. actives 1.9% (n = 65,000). RT-RNase H RNA/DNA duplex cleavage, fluorescence; in the data active = inhibition above about 50%
# HIV RNase H inh-2: confirmation of HIV-1 reverse transcriptase RNase H inhibitors | actives 39% (n = 1,000) | AID 651 | shares compounds with HIV RNase H inh-1 | Recombinant RT RNase H, fluorescent RNA/DNA duplex cleavage | inhibition, % at 10 µM; in the data active = inhibition above about 48%; inconclusive = no clear call, values can overlap the other calls
# Starred values were filed as active, the others as inactive; ? = inconclusive.
SMILES,HIV RNase H inh-1,others
CCCc1cc(C(N)=O)c(NC(C)=O)s1,43.0,
CS(=O)(=O)N(CC(=O)NCc1ccc2c(c1)OCO2)Cc1ccccc1,-7.5,
O=C(OC(C(=O)NCC1CCCO1)c1ccccn1)c1cccs1 (configuration not stated),-16.4,
Cc1ccc(-c2noc(CSc3nnnn3C3CCCCC3)n2)cc1,-63.9,
CCOC(=O)N1CCN(C(c2ccc(F)cc2)c2sc3nc(C)nn3c2O)CC1 (configuration not stated),-5.1,
O=C1NC(Nc2nccs2)(C(F)(F)F)C(=O)N1CCc1ccccc1 (configuration not stated),18.4,
Cc1ccc(N2C(=O)C3C(C2=O)C2C=CC3C23CC3)cc1 (configuration not stated),1.2,
CCOC(=O)c1ccc(N2CSC3=C(C#N)C(c4cccs4)CC(=O)N3C2)cc1 (configuration not stated),35.5,
c1ccc(-c2nnc3sc(-c4csc5c4CCCC5)nn23)cc1,69.4*,HIV RNase H inh-2=?
CCC(CC)C(=O)Nc1cc(C)c2c(=O)oc3ccccc3c2n1,-4.7,
O=C(NCCOc1ccccc1)c1ncn[nH]1,-17.2,
Cc1ccc(N2C(=O)SC(N(CC(=O)O)c3cccc(C)c3)C2=O)cc1 (configuration not stated),11.1,
O=C(Nc1nc(-c2cc3ccccc3oc2=O)cs1)c1ccco1,-1.4,
N#CC1=C2SCC(O)(c3ccccc3)N2C(=O)CC1c1ccccc1 (configuration not stated),-12.1,
CCC(c1nnc(SCC(=O)Nc2nnc(-c3ccccc3)o2)n1Cc1ccccc1)N(C)C (configuration not stated),-5.5,
COc1ccc(OC)c(C(=O)c2ccc(C(=O)N3CCCCC3)cc2)c1,0.6,
CCn1c(SCC(=O)Nc2nonc2C)nnc1-c1ccco1,1.4,
Cc1ccc(-c2nnn(CC(=O)Nc3ccccc3-c3ccccc3)n2)c(-n2cnnn2)c1,1.7,
CCn1c(SCC(=O)n2c(C)c(C)c3ccccc32)nnc1-c1ccco1,2.7,
C=CCNc1nc(-c2c(C)nc3sccn23)cs1,-11.2,
Cc1cc(C)c(C#N)c(=N)o1,92.8*,HIV RNase H inh-2=73.8*
COc1cccc(-n2nnnc2SCC(=O)NCCc2ccccc2)c1,70.1*,HIV RNase H inh-2=37.8
CCC(CC)c1nnc(NC(=O)c2c(-c3ccccc3)noc2C)s1,83.7*,HIV RNase H inh-2=28.2
CCOC(=O)c1c(N)sc(C(=O)N2CCOCC2)c1C,-0.5,
CCCCOC(=O)CSc1nc(N)c(C#N)c(-c2ccc(OCC)cc2)c1C#N,-10.0,
SMILES,HIV RNase H inh-1,others
COc1ccc(N2CCN(C(c3ccccc3)c3nnnn3Cc3ccc(F)cc3)CC2)cc1 (configuration not stated),16.3,
CCCCCSc1nc2c(c(=O)[nH]c(=O)n2C)n1C(C)C,17.0,
Cc1sccc1C1C(C#N)=C(N)SC(N)=C1C#N,59.9*,HIV RNase H inh-2=2.3
Cc1ccc(N(CC(N)=O)C2SC(=O)N(Cc3ccccc3)C2=O)cc1 (configuration not stated),63.4*,HIV RNase H inh-2=41.2
CCOC(=O)N1CCN(C(=O)Nc2ccc3nc(C)c(C)nc3c2)CC1,-2.4,
COc1cccc(C2CC(=O)NC(SC)=C2C#N)c1 (configuration not stated),-25.3,
Cc1cc(C(=O)CSc2nnc(-c3ccc(OC(F)F)cc3)o2)c(C)n1Cc1cccs1,78.6*,HIV RNase H inh-2=67.5*
Cc1c(OC(=O)CNC(=O)OC(C)(C)C)ccc2c3c(c(=O)oc12)CCC3,-16.0,
CC(C)Cn1cc(C(=O)N2CCN(c3ccccn3)CC2)c2c3ccccc3n(C)c2c1=O,-20.3,
CCC(=O)Nc1ccc(NC(=O)CSc2nnnn2C(C)C)cc1,-7.0,
NC(=O)c1sc2nc3c(c(-c4ccco4)c2c1N)CCC3,-64.2,
COC(=O)c1cc(OC)c(OC)cc1NC(=O)Cn1nnc(-c2ccccc2Cl)n1,-10.2,
Cc1cc(NC(=O)c2ccc(S(=O)(=O)N3CCOCC3)cc2)nc2c1c(=O)oc1ccccc12,41.0,
Cc1ccc(C)c(N=C2NC(=O)CS2)c1,-13.7,
Cc1occc1-c1nnc(SCC(=O)NC(=O)NC(C)C)n1N,-17.9,
C=CCSc1nc2c(c(=O)[nH]c(=O)n2C)n1C/C=C(/C)Cl,-15.7,
COc1[nH]c(/N=C/c2ccccc2)c(C#N)c1C#N,53.2*,HIV RNase H inh-2=4.8
CCc1nnc(NC(=O)CSc2nnc(-c3ccco3)n2CC)s1,-0.3,
CCn1c(SCC(=O)Nc2cc3oc4ccccc4c3cc2OC)nnc1-c1cccs1,-12.7,
CCOC(=O)c1ccccc1NC(=O)CSc1nnnn1C1CCCCC1,-14.8,
CCCS(=O)(=O)N1CCC(C(=O)NCCCOCC)CC1,-12.7,
Cc1ccc(C2C(C(=O)c3sc(C)nc3C)=C(O)C(=O)N2CCCN(C)C)o1 (configuration not stated),-12.2,
C=CCNc1nc(C2(C)CC3(CC(C)(C)OC3=O)C(=O)O2)cs1 (configuration not stated),57.2*,HIV RNase H inh-2=23.8
S=C(N=Nc1ccccc1)NNc1ccccc1,69.0*,HIV RNase H inh-2=31.9
CN(C)c1cc(O)c(C(=S)Nc2ccccc2)c(N(C)C)c1,-74.7,
SMILES,HIV RNase H inh-1,others
CCN1C(=O)c2ccccc2S(=O)(=O)c2ccc(C(=O)NCc3cccnc3)cc21,-4.4,
S=c1[nH]nc(C23CC4CC(CC(C4)C2)C3)n1Cc1ccco1,-13.1,
CCOc1ccc(N2CCCn3c2nc2c3c(=O)n(CCc3ccccc3)c(=O)n2C)cc1,4.4,
CCOc1cc2[nH]c(=O)n(CCCCC(=O)NC3CCCCC3)c(=O)c2cc1OCC,4.0,
CCOC(=O)c1sc(N)c(C#N)c1CSc1nnc(C2CCCCC2)n1N,16.3,
O=C(c1cc(-c2cccnc2)nc2ccc(Br)cc12)N1CCC2(CC1)OCCO2,-1.9,
CCCNC(=O)c1ccccc1NC(=O)CN(c1ccccc1OCC)S(C)(=O)=O,-1.0,
COc1ccc(C2C3=C(CC(C)(C)CC3=O)Nc3c2c(=O)[nH]c(=O)n3Cc2ccccc2)cc1 (configuration not stated),10.6,
CCCCc1ccc(CC(=O)O)cc1,55.0*,HIV RNase H inh-2=6.0
CCCOc1cc(C)c(S(=O)(=O)n2ccc(C)n2)cc1C,-55.1,
NC(=O)CN(c1ccccc1)C1SC(=O)N(Cc2ccccc2)C1=O (configuration not stated),2.1,
Cc1ccc(-c2nn(C)c(=O)c3ccccc23)cc1CNC(=O)c1ccco1,-34.4,
Cc1cc(C)nc(SCc2nnc(SCC(=O)N3CCCc4ccccc43)o2)n1,-16.2,
Cc1ccc(N2CCn3c2nc2c3c(=O)n(CCc3ccccc3)c(=O)n2C)cc1,63.9*,HIV RNase H inh-2=46.4
Cc1cc(C)nc(Nc2nc3ccccc3[nH]2)n1,10.0,
O=S(=O)(Nc1cccc2ccccc12)N1CCCC1,-33.1,
Cc1onc(-c2ccccc2)c1C(=O)Nc1nnc(N(C)Cc2ccccc2)s1,-1.8,
Cc1cc(=O)[nH]c(S/C=C/c2ccccc2)n1,-3.9,
COc1cccc(NC(=O)N2CCCC2C(=O)NC2CC2)c1 (configuration not stated),-0.9,
CCCCOC(=O)CSc1nc(N)c(C#N)c(-c2ccc(OC)cc2)c1C#N,0.7,
Cc1oncc1C(=O)Nc1ccc(C(F)(F)F)cc1,-16.2,
Cc1cc(C(=O)Nc2cccnc2)no1,1.8,
O=C(NC1CCCC1)c1ccc2nc(-c3ccco3)c(-c3ccco3)nc2c1,82.8*,HIV RNase H inh-2=3.7
CC(=O)C1=C(N2CCCCC2)CCC1=O,-1.2,
CC(=O)c1cccc(S(=O)(=O)NCC(c2ccco2)N2CCCCC2)c1 (configuration not stated),2.8,
Cn1c(=O)[nH]c(=O)c2c1nc(N1CCN(c3cccc(Cl)c3)CC1)n2CCCc1ccccc1,55.9*,HIV RNase H inh-2=1.3
